Experimental data: PubChem BioAssay AID1159580 (chemical genetic matrix, 2015)
The whole screen tested about 5,500 compounds, of which about 2,000 (36%) were called active. About 18% were inconclusive and are not listed. Rule as the data show it: active = normalized growth mostly below about 0.91 (no sharp cut-off); inconclusive = no clear call, values can overlap the other calls; inactive = mostly above about 0.92. This is one part of the list.

Experiment: chemical genetic growth profiling, strain panel (AID 1159580);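 also: tested at 20 µM; growth read once vehicle control cultures reached saturation at 30 °C; 1 = growth at the plate median or of vehicle wells; lower values mean less growth of the strain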
Conditions: S. cerevisiae deletion strains, growth OD

Measured: normalized growth

Clc1cncc(Cl)c1N/N=C\C1CC2C=CC1C2 (stereo not drawn)
active: locus YHR030C, strain SLT2, hits give low values 0.644 | locus YHR087W, strain rtc3, hits give low values 0.874 | locus YLR039C, strain RIC1, hits give low values 0.599 | locus YLR085C, strain ARP6, hits give low values 0.74 | locus YLR262C, strain YPT6, hits give low values 0.601 | locus YML094W, strain GIM5, hits give low values 0.838 | locus YNL298W, strain CLA4 (second series), hits give low values 0.799 | locus YPR135W, strain CTF4, hits give low values 0.622
inactive: locus YAL013W, strain DEP1, hits give low values 0.937 | locus YBR229C, strain ROT2, hits give low values 0.939 | locus YCL061C, strain MRC1, hits give low values 0.928 | locus YDL101C, strain DUN1, hits give low values 0.926 | locus YDL134C, strain PPH21, hits give low values 1.01 | locus YDR150W, strain NUM1, hits give low values 0.915 | locus YEL061C, strain CIN8, hits give low values 0.914 | locus YGR078C, strain PAC10, hits give low values 0.967 | locus YJL187C, strain SWE1, hits give low values 0.989 | locus YJR043C, strain POL32, hits give low values 1 | locus YJR075W, strain HOC1, hits give low values 0.935 | locus YLR058C, strain SHM2 (second series), hits give low values 0.99 | locus YMR219W, strain ESC1, hits give low values 0.988 | locus YMR263W, strain SAP30, hits give low values 0.939 | locus YMR307W, strain GAS1, hits give low values 0.878 | locus YNL153C, strain GIM3, hits give low values 0.957 | locus YNL322C, strain KRE1, hits give low values 0.986 | locus YNR030W, strain Alg12, hits give low values 0.924 | locus YPL055C, strain LGE1, hits give low values 0.872 | locus YPL241C, strain CIN2, hits give low values 0.871
